Results: PubChem BioAssay AID1159580 (chemical genetic matrix, 2015)
In all, about 5,500 compounds went through this assay and about 2,000 (36%) were called active. About 18% were inconclusive and are not listed. No stated cut-off is given here; in the data, active means normalized growth mostly below about 0.91 (no sharp cut-off); inconclusive means no clear call, values can overlap the other calls; inactive means mostly above about 0.92. This is one part of the list.

Experiment: chemical genetic growth profiling, strain panel (AID 1159580);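 further: tested at 20 µM; growth read once vehicle control cultures reached saturation at 30 °C; 1 = growth at the plate median or of vehicle wells; lower values mean less growth of the strain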
Conditions: growth OD

Measured: normalized growth

N#CCCN1C(=O)C2(OCCO2)c2ccccc21
inactive: S. cerevisiae deletion strains, locus YAL013W, strain DEP1, active compounds read low 1.01 | S. cerevisiae deletion strains, locus YBR229C, strain ROT2, active compounds read low 1.01 | S. cerevisiae deletion strains, locus YCL061C, strain MRC1, active compounds read low 1 | S. cerevisiae deletion strains, locus YDL101C, strain DUN1, active compounds read low 0.976 | S. cerevisiae deletion strains, locus YDR150W, strain NUM1, active compounds read low 0.977 | S. cerevisiae deletion strains, locus YEL061C, strain CIN8, active compounds read low 0.997 | S. cerevisiae deletion strains, locus YGR078C, strain PAC10, active compounds read low 1 | S. cerevisiae deletion strains, locus YHR030C, strain SLT2, active compounds read low 1 | S. cerevisiae deletion strains, locus YHR087W, strain rtc3, active compounds read low 0.991 | S. cerevisiae deletion strains, locus YJL187C, strain SWE1, active compounds read low 1 | S. cerevisiae deletion strains, locus YJR043C, strain POL32, active compounds read low 1 | S. cerevisiae deletion strains, locus YJR075W, strain HOC1, active compounds read low 1 | S. cerevisiae deletion strains, locus YLR039C, strain RIC1, active compounds read low 1.02 | S. cerevisiae deletion strains, locus YLR058C, strain SHM2 (second series), active compounds read low 1 | S. cerevisiae deletion strains, locus YLR085C, strain ARP6, active compounds read low 1.02 | S. cerevisiae deletion strains, locus YLR262C, strain YPT6, active compounds read low 1.02 | S. cerevisiae deletion strains, locus YML094W, strain GIM5, active compounds read low 0.986 | S. cerevisiae deletion strains, locus YMR219W, strain ESC1, active compounds read low 1.01 | S. cerevisiae deletion strains, locus YMR263W, strain SAP30, active compounds read low 1.05 | S. cerevisiae deletion strains, locus YMR307W, strain GAS1, active compounds read low 1.05 | S. cerevisiae deletion strains, locus YNL153C, strain GIM3, active compounds read low 1.02 | S. cerevisiae deletion strains, locus YNL298W, strain CLA4 (second series), active compounds read low 1 | S. cerevisiae deletion strains, locus YNL322C, strain KRE1, active compounds read low 0.997 | S. cerevisiae deletion strains, locus YNR030W, strain Alg12, active compounds read low 1 | S. cerevisiae deletion strains, locus YOL006C, strain TOP1, active compounds read low 1.02 | S. cerevisiae deletion strains, locus YPL055C, strain LGE1, active compounds read low 1.02 | S. cerevisiae deletion strains, locus YPL241C, strain CIN2, active compounds read low 1.01 | S. cerevisiae deletion strains, locus YPR135W, strain CTF4, active compounds read low 1.09 | S. cerevisiae strains, strain wild type, active compounds read low 1.02
